Among the data in PubChem BioAssay (NCI) are growth values, retold here.

Common to all, as to assay: NCI-60 one-dose screen, 48 h (100 = growth as untreated, 0 = no growth, -100 = all killed)
What all share (details): 10 µM unless noted

For assay [1], the system named is NCI-H23 lung.
Assay [2] has as its system NCI-H226 lung.
Assay [3] has as its system NCI-H322M lung.
In assay [4] the test system is HOP-62 NSCLC.
In assay [5] the test system is NCI-H460 lung.
Assay [6] concerns HOP-92 NSCLC.
The test system of assay [7] is A549/ATCC NSCLC.
Assay [8] concerns 786-0 renal.
The subject of assay [9] is COLO 205 colon.
For assay [10], the system named is NCI-H522 lung.

This is part of a sample that, as a whole, favours compounds with a hit. Of some 83,000 tested, about 20% had one in any assay.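 Single-dose data. Exposure time 48 hours. Values below 10 considered active.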 Values without a mark were called inactive. The source made the active and inactive calls.

Regarding `COc1ccc(-c2[nH]c3ccccc3c2C=C(C#N)C#N)cc1`, the growth was 2.52% (active) in [1]; 25.8% in assay [2]; 52.1% in assay [3]; 32.2% in assay [4]; 6.67% (active) in [5]; -17.2% (active) in [6]. In addition, the figures for the growth in assay [7], in assay [8] and in [9] were 5.94% (active), 14.9% and -8.28% (active), respectively.

Consider `Cc1ccc(C2CC(c3ccc(Nc4nc(NCCO)nc(NCCO)n4)cc3)=NN2c2ccc(Cl)cc2)cc1` (configuration not stated), for which the growth in assay [1] is 71.8%; in [2], 101%; in assay [3], 51.3%; in [4], 67.6%; in assay [5], 26.6%; in assay [6] it was 88.6%. Further, the growth is 48.1% in assay [7], 23.7% in assay [8] and 70.3% in [9].

In the case of `Cc1cc(C)n(-c2nc(-c3cccs3)c(C#N)c(=O)[nH]2)n1`, the growth in assay [1] was 97.6%; in [2] it was 105%; in assay [3], 92.1%; in assay [4], 81.2%; in assay [5] it was 96.8%; in assay [6], 102%. Further, the growth in assay [7] is 99.9%; in [8], 93.1%; in assay [9], 111%.

On to `COc1ccc2c(c1)Oc1nc(N)c(C#N)c(N)c1C2Sc1ccc(O)cc1` (configuration not stated), for which the growth was 93% in assay [1]; 94.5% in [2]; 100% in assay [3]; 94.5% in assay [4]; 104% in [5]; 92.4% in assay [6]. Moreover, the growth is 98.4% in [7], 106% in [8] and 79.7% in assay [9].

With `CCCn1c2cc(OCc3cn(-c4ccc(Cl)cc4)nn3)ccc2c2ccnc(C)c21`, the growth in assay [1] was 78.1%; in assay [2], 69.5%; in assay [3], 73%; in assay [4], 70.1%; in [5] it was 71.1%; in assay [6] it was 50.5%. Moreover, the growth in [7] is 70.8%; in assay [8], 34.8%; in [9], 44.1%.

As to `CN(C)C1=NCCN1`, the growth in assay [1] was 99.3%; in [2], 99.4%; in [3], 105%; in assay [4], 107%; in [5], 110%; in [6] it was 74.8%. The growth in assay [10] is 73.4%; in [7], 90%; in assay [8] it was 89.6%; in [9], 111%.

On to `NC(N)=NC(N)=Nc1cc2ccccc2c2ccccc12`, for which the growth in assay [1] is 44.8%; in assay [2] it was 54.3%; in assay [3] it was 53.3%; in [4], 38.3%; in assay [5] it was 21.9%; in assay [6], -3.37% (active). Moreover, the growth in assay [10] was 7.5% (active); in assay [7], 41.1%; in [8] it was 14.4%; in [9], -59% (active).

For `Cn1nc(C(F)(F)F)c(-c2cc(C(F)(F)F)cc(C(F)(F)F)c2)c1-c1ccc(OCc2ccc(Cl)cc2)cc1O`, the growth in [1] is 0.56% (active); in assay [2], 13.9%; in assay [3], 5.67% (active); in assay [4] it was -9.87% (active); in assay [5], -10.4% (active); in [6], -20.1% (active). In addition, the growth is 10.5% in [7], 2.41% (active) in assay [8] and -90.7% (active) in assay [9].

Regarding `Cc1cc(C)c2nc(Nc3nc(C)c(C)c(=O)[nH]3)nc(C)c2c1`, the growth was 18.4% in assay [1]; -4.16% (active) in assay [2]; 23.8% in assay [3]; 12.2% in [4]; 8.55% (active) in [5]; 7.24% (active) in assay [6]. The growth is -32.4% (active) in assay [7], 6.33% (active) in assay [8] and 1.63% (active) in [9].

Take `C=C1C(=O)O[C@H]2[C@H]1CC/C(COC(=O)c1cc3ccccc3o1)=C\CC[C@@]1(C)O[C@@H]21`: the growth in assay [1] was 32.8%; in [2] it was 45.6%; in assay [3], 78.1%; in assay [4], 42.7%; in assay [5] it was 42.2%; in assay [6], -52.7% (active). The growth was 51.4% in [7], -19.1% (active) in assay [8] and -65.6% (active) in assay [9].

`CC(C)(C)c1ccc2oc(=O)n(SC(Cl)(Cl)Cl)c2c1`: the growth in [1] is 95.1%; in [2], 104%; in assay [3], 106%; in assay [4], 94.1%; in assay [5] it was 96.6%; in assay [6] it was 106%. For the same compound, the growth in assay [10] is 79%; in assay [7], 97%; in [8] it was 91.1%; in [9], 106%.

Regarding `Cc1cc(C)nc(NS(=O)(=O)c2ccc(Nc3ccc4c5c(n(CCCN(C)C)c(=O)c4c3)-c3ccccc3C5=O)cc2)n1`, the growth was 83.9% in assay [1]; 83.3% in assay [2]; 109% in assay [3]; 70.1% in [4]; 28.9% in assay [5]; 90.1% in assay [6]. For the same compound, the growth in assay [10] was 73%; in [7], 52.3%; in [8], 80.5%; in assay [9], 70.4%.

Regarding `Cc1nc2sc(C(=O)Nc3ccccc3Cl)c(N)c2cc1C(C)O` (configuration not stated), the growth in assay [1] was 93.5%; in assay [2] it was 93.1%; in [3], 91.1%; in assay [4], 75.8%; in assay [5], 98.8%; in assay [6], 83.3%. In addition, the growth was 74% in [10], 75.6% in assay [7], 84.8% in assay [8] and 60.2% in [9].
